Source: the supplement of paper PMC9262897, “Low-cost anti-mycobacterial drug discovery using engineered E. coli” (Nature Communications, 2022)
Counter-ions that a name gives are not always drawn. ± gives the standard deviation of the averaged measurements.

What was measured:
Test in all cases: growth (OD600 after 10 h); higher = more growth (less inhibition)
[1] = system: E. coli TESEC Alr+ wild-type control; details: compound 0.1 mM; raw OD600 reference: median of DMSO wells 0.241, cell-free background 0.041
Experimental: (§1)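 TESEC Mtb Alr E. coli, or the Alr+ wild-type control, in 384-well plates with Prestwick library compounds at 0.1 mM and 1% DMSO, across arabinose induction levels of 1E3 to 1E7 nM. Growth is read as OD600 after 10 h at 37 °C in triplicate biological replicates.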

E. coli TESEC Mtb Alr [2] = details: compound 0.1 mM
Experimental: as §1

E. coli TESEC Mtb Asd = details: compound 0.1 mM
Experimental: (§2)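 TESEC E. coli strains in which the native enzyme is deleted and replaced by arabinose-inducible Mtb Asd, DapB, CysH or TrpD, each grown in its selective medium. Strains were screened against the Prestwick library at 0.1 mM and 1% DMSO in 384-well format at low and high arabinose induction. Growth is read as OD600 after 10 h in triplicate.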

E. coli TESEC Mtb DapB = details: compound 0.1 mM
Experimental: as §2

[3] = system: E. coli TESEC Alr+ wild-type control; details: compound 0.1 mM; raw OD600 reference: median of DMSO wells 0.49, cell-free background 0.052
Experimental: (§3)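 TESEC Mtb Alr E. coli (ΔaraC ΔtolC ΔentC Δalr ΔdadX, arabinose-inducible Mtb Alr) or the Alr+ wild-type control strain, grown in defined M9-fructose medium without D-alanine in 96-well plates with Prestwick library compounds at 0.1 mM and 1% DMSO. Low Alr induction is 0.1 µM arabinose and high induction is 10 mM arabinose.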

E. coli TESEC Mtb Alr [4] = details: compound 0.1 mM; remark: listed apart in the source
Experimental: as §3

[5] = arabinose 1000 nM, raw OD600 reference: median of DMSO wells 0.294, cell-free background 0.041
[6] = arabinose 10000 nM, raw OD600 reference: median of DMSO wells 0.264, cell-free background 0.041
[7] = arabinose 100000 nM, raw OD600 reference: median of DMSO wells 0.201, cell-free background 0.041
[8] = arabinose 1000000 nM, raw OD600 reference: median of DMSO wells 0.193, cell-free background 0.041
[9] = arabinose 10000000 nM, raw OD600 reference: median of DMSO wells 0.146, cell-free background 0.041
[10] = arabinose induction (level): High, raw OD600 reference: median of DMSO wells 0.331, cell-free background 0.041
[11] = arabinose induction (level): Low, raw OD600 reference: median of DMSO wells 0.417, cell-free background 0.041
[12] = arabinose induction (level): High, raw OD600 reference: median of DMSO wells […], cell-free background 0.041
[13] = arabinose induction (level): Low, raw OD600 reference: median of DMSO wells 0.227, cell-free background 0.041
[14] = arabinose 100 nM, raw OD600 reference: median of DMSO wells 0.413, cell-free background 0.052
[15] = arabinose 10000000 nM, raw OD600 reference: median of DMSO wells […], cell-free background 0.052

Structure (SMILES) | growth [1] | growth (E. coli TESEC Mtb Alr [2]; [5]) | growth (E. coli TESEC Mtb Alr [2]; [6]) | growth (E. coli TESEC Mtb Alr [2]; [7]) | growth (E. coli TESEC Mtb Alr [2]; [8]) | growth (E. coli TESEC Mtb Alr [2]; [9]) | growth (E. coli TESEC Mtb Asd; [10]) | growth (E. coli TESEC Mtb Asd; [11]) | growth (E. coli TESEC Mtb DapB; [12]) | growth (E. coli TESEC Mtb DapB; [13]) | growth [3] | growth (E. coli TESEC Mtb Alr [4]; [14]) | growth (E. coli TESEC Mtb Alr [4]; [15])
CO[C@@H]1[C@@H](OC(N)=O)[C@@H](O)[C@H](Oc2ccc3c(O)c(NC(=O)c4ccc(O)c(CC=C(C)C)c4)c(=O)oc3c2C)OC1(C)C [Novobiocin sodium salt] | 0.0431 ± 0.00086 | 0.0437 ± 0.0029 | 0.0409 ± 0.0007 | 0.0461 ± 0.0025 | 0.0415 ± 0.00082 | 0.0423 ± 0.00026 | 0.0533 ± 0.0015 | 0.0535 ± 0.0063 | 0.05077 ± 0.0005 | 0.0501 ± 0.00055 | 0.0556 ± 0.0007 | 0.0617 ± 0.0036 | 0.052 ± 0.0006
Nc1c2c(nc3ccccc13)CCCC2O (racemic) [Hydroxytacrine maleate (R,S)] | 0.227 ± 0.0038 | 0.264 ± 0.028 | 0.257 ± 0.0076 | 0.202 ± 0.025 | 0.176 ± 0.0061 | 0.144 ± 0.0023 | 0.218 ± 0.012 | 0.257 ± 0.034 | 0.203 ± 0.018 | 0.205 ± 0.015 | 0.612 ± 0.088 | 0.4 ± 0.0077 | 0.352 ± 0.0099
Cc1[nH]c(=O)c(C#N)cc1-c1ccncc1 [Milrinone] | 0.199 ± 0.0031 | 0.27 ± 0.0094 | 0.229 ± 0.0033 | 0.169 ± 0.018 | 0.136 ± 0.0068 | 0.148 ± 0.0037 | 0.304 ± 0.06 | 0.329 ± 0.054 | 0.212 ± 0.0044 | 0.236 ± 0.014 | 0.636 ± 0.046 | 0.43 ± 0.0055 | 0.305 ± 0.0071
CCCCOc1cc(C(=O)OCCN(CC)CC)ccc1N [Benoxinate hydrochloride] | 0.206 ± 0.0046 | 0.256 ± 0.016 | 0.25 ± 0.0055 | 0.177 ± 0.015 | 0.1482 ± 0.00091 | 0.143 ± 0.0029 | 0.27 ± 0.12 | 0.451 ± 0.059 | 0.183 ± 0.016 | 0.21 ± 0.036 | 0.476 ± 0.024 | 0.4124 ± 0.0014 | 0.33 ± 0.011
CC(=O)NS(=O)(=O)c1ccc(N)cc1 [Sulfacetamide sodic hydrate] | 0.265 ± 0.006 | 0.313 ± 0.029 | 0.261 ± 0.0078 | 0.237 ± 0.011 | 0.187 ± 0.02 | 0.151 ± 0.0041 | 0.375 ± 0.022 | 0.407 ± 0.063 | 0.188 ± 0.0037 | 0.232 ± 0.048 | 0.486 ± 0.053 | 0.406 ± 0.013 | 0.353 ± 0.018
COc1ccc(-c2ccc3cc(C(=O)O)ccc3c2)cc1C12CC3CC(CC(C3)C1)C2 [Adapalene] | 0.2339 ± 0.00031 | 0.282 ± 0.014 | 0.26 ± 0.0041 | 0.185 ± 0.013 | 0.223 ± 0.016 | 0.125 ± 0.0023 | 0.231 ± 0.0037 | 0.298 ± 0.079 | 0.193 ± 0.013 | 0.249 ± 0.028 | 0.483 ± 0.01 | 0.435 ± 0.014 | 0.402 ± 0.085
COCCCOc1ccnc(C[S+]([O-])c2nc3ccccc3[nH]2)c1C (stereo not given) [Rabeprazole Sodium salt] | 0.186 ± 0.0019 | 0.213 ± 0.023 | 0.262 ± 0.011 | 0.135 ± 0.0037 | 0.0782 ± 0.0026 | 0.1339 ± 0.0007 | 0.423 ± 0.028 | 0.371 ± 0.01 | 0.176 ± 0.021 | 0.207 ± 0.0085 | 0.375 ± 0.0068 | 0.357 ± 0.011 | 0.152 ± 0.035
CCN(CC)CCNC(=O)c1cc(Br)c(N)cc1OC [Bromopride] | 0.243 ± 0.025 | 0.312 ± 0.011 | 0.256 ± 0.0069 | 0.196 ± 0.0058 | 0.181 ± 0.006 | 0.1557 ± 0.00098 | 0.467 ± 0.025 | 0.4797 ± 0.0047 | 0.196 ± 0.014 | 0.256 ± 0.033 | 0.428 ± 0.011 | 0.4074 ± 0.0017 | 0.316 ± 0.022
Cc1cccc(Nc2ccccc2C(=O)O)c1C [Mefenamic acid] | 0.134 ± 0.0041 | 0.135 ± 0.0024 | 0.04523 ± 0.00015 | 0.141 ± 0.002 | 0.103 ± 0.0072 | 0.132 ± 0.0029 | 0.232 ± 0.03 | 0.26 ± 0.047 | 0.203 ± 0.027 | 0.208 ± 0.028 | 0.158 ± 0.011 | 0.169 ± 0.094 | 0.149 ± 0.011
COc1cnc(NS(=O)(=O)c2ccc(N)cc2)nc1 [Sulfameter] | 0.242 ± 0.0095 | 0.283 ± 0.0042 | 0.239 ± 0.011 | 0.218 ± 0.029 | 0.158 ± 0.0061 | 0.143 ± 0.0066 | 0.442 ± 0.039 | 0.399 ± 0.024 | 0.207 ± 0.027 | 0.243 ± 0.0072 | 0.516 ± 0.12 | 0.407 ± 0.021 | 0.336 ± 0.0042
CC(=O)N1CCN(c2ccc(OCC3COC(Cn4ccnc4)(c4ccc(Cl)cc4Cl)O3)cc2)CC1 (stereo not given) [Ketoconazole] | 0.05323 ± 0.00038 | 0.0525 ± 0.0042 | 0.04237 ± 0.00035 | 0.0541 ± 0.0007 | 0.04317 ± 0.0004 | 0.05383 ± 5.8e-05 | 0.0601 ± 0.0054 | 0.0507 ± 0.0015 | 0.0759 ± 0.0062 | 0.0712 ± 0.0069 | 0.0814 ± 0.011 | 0.32 ± 0.041 | 0.0608 ± 0.0022
COc1ccc2c(c1)C(=O)N(CCc1ccc(S(=O)(=O)NC(=O)NC3CCCCC3)cc1)C(=O)C2(C)C [Gliquidone] | 0.06 ± 0.018 | 0.0483 ± 0.0024 | 0.04083 ± 0.00021 | 0.0728 ± 0.0039 | 0.0491 ± 0.00068 | 0.119 ± 0.0032 | 0.126 ± 0.027 | 0.0965 ± 0.065 | 0.157 ± 0.015 | 0.173 ± 0.0091 | 0.0675 ± 0.001 | 0.108 ± 0.046 | 0.116 ± 0.0081
C[C@]12CC[C@H]3[C@@H](CCC4=CC(=O)CC[C@@]43C)[C@@H]1CC[C@@H]2C(=O)CO [Deoxycorticosterone] | 0.119 ± 0.0025 | 0.163 ± 0.022 | 0.152 ± 0.0059 | 0.122 ± 0.0033 | 0.107 ± 0.002 | 0.127 ± 0.006 | 0.363 ± 0.012 | 0.245 ± 0.01 | 0.136 ± 0.008 | 0.165 ± 0.0069 | 0.333 ± 0.018 | 0.362 ± 0.022 | 0.157 ± 0.0071
N=C(N)N/N=C/c1c(Cl)cccc1Cl [Guanabenz acetate] | 0.189 ± 0.012 | 0.224 ± 0.0084 | 0.2721 ± 0.00092 | 0.221 ± 0.021 | 0.144 ± 0.005 | 0.168 ± 0.0024 | 0.31 ± 0.039 | 0.432 ± 0.026 | 0.194 ± 0.0026 | 0.258 ± 0.065 | 0.453 ± 0.026 | 0.408 ± 0.0073 | 0.318 ± 0.011
O=C1c2ccccc2S(=O)(=O)N1CCCCN1CCN(c2ncccn2)CC1 [Ipsapirone] | 0.206 ± 0.0034 | 0.256 ± 0.015 | 0.249 ± 0.0074 | 0.171 ± 0.0059 | 0.154 ± 0.007 | 0.141 ± 0.0076 | 0.226 ± 0.048 | 0.389 ± 0.064 | 0.205 ± 0.026 | 0.221 ± 0.021 | 0.551 ± 0.04 | 0.4 ± 0.0047 | 0.313 ± 0.012
